From publication PMC5540273 (PLoS ONE, 2017)

test system: PDGFRB
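Note: kd values determined as follow-up on hits from a single-replicate KINOMEscan panel screen.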

Structure (SMILES)	Kd [nM]
Cc1ccc(NC(=O)Nc2ccccc2)cc1-c1ccc(C(=O)Nc2ccncc2)cc1 [GSK1398471]	28
Cc1ccc(NC(=O)c2ccc(Cl)cc2)cc1-c1ccc(C(=O)Nc2ccncc2)cc1 [GSK1398467]	9.7
Cc1ccc(NC(=O)Nc2ccc(Cl)c(C(F)(F)F)c2)cc1-c1ccc(C(=O)Nc2ccncc2)cc1 [GSK1398470]	270
Cc1cnc(N)c(/C=C/c2cncc(C(=O)NCCc3ccc(Cl)cc3Cl)c2)c1.Cl [GSK190937]	140
COc1cccc(NC(=O)Nc2ccc(C)c(-c3ccc(C(=O)Nc4ccncc4)cc3)c2)c1 [GSK1398474]	40
CS(=O)(=O)Cc1ccc(Nc2nccc(-c3c(-c4cccc(NC(=O)C5CCCCC5)c4)nn4ncccc34)n2)cc1 [GSK350559]	74
Cc1ccc(NC(=O)Nc2ccc(Cl)cc2)cc1-c1ccc(C(=O)Nc2ccncc2)cc1 [GSK1398472]	86
O=C(Nc1n[nH]c2cc(-c3ccsc3)ccc12)C1CC1 [SB-732932]	700
Cc1ccc(NC(=O)Nc2ccccc2F)cc1-c1ccc(C(=O)Nc2ccncc2)cc1 [GSK1398477]	47

test system: PIK3C2B

Structure (SMILES)	Kd [nM]
COc1ccc(Nc2nccc(NCCNC(=O)Nc3cc(C)ccc3C)n2)cc1 [GSK1379899]	> 10000
CNCc1ccc2nc(NC(=O)c3ccc(C(C)(C)C)cc3)cn2c1	> 10000
COc1cccc(NC(=O)Nc2ccc(C)c(-c3ccc(C(=O)Nc4ccncc4)cc3)c2)c1 [GSK1398474]	> 10000
Fc1ccc(-c2nc3n(c2-c2ccncc2)CCS3)cc1 [GI98581]	> 10000

test system: PIK3CA

Structure (SMILES)	Kd [nM]
COc1ccc(Nc2nccc(NCCNC(=O)Nc3cc(C)ccc3C)n2)cc1 [GSK1379899]	> 10000
CNCc1ccc2nc(NC(=O)c3ccc(C(C)(C)C)cc3)cn2c1	> 10000
COc1cccc(NC(=O)Nc2ccc(C)c(-c3ccc(C(=O)Nc4ccncc4)cc3)c2)c1 [GSK1398474]	> 10000
Fc1ccc(-c2nc3n(c2-c2ccncc2)CCS3)cc1 [GI98581]	> 10000

test system: PIK3CB

Structure (SMILES)	Kd [nM]
Cc1c(Cn2c3ccccc3n3c(=O)cc(N4CCOCC4)nc23)cccc1C(F)(F)F [GSK2306394]	680
Cc1ccccc1Cn1ccn2c(=O)cc(N3CCOCC3)nc12 [GSK2269905]	27
O=c1cc(N2CCOCC2)nc2n(Cc3ccccc3F)ccn12 [GSK2297428]	180
CCn1c(-c2c(N)noc2C)nc2cnccc21 [SB-737856]	> 10000
Cc1c(Cn2c(C)c(C)n3c(=O)cc(N4CCOCC4)nc23)cccc1C(F)(F)F [GSK2328680]	16
O=C1NC(=O)C(c2ccc(Cl)cc2)=C1Nc1cccc(Cl)c1 [SB-317651]	160
O=c1cc(N2CCOCC2)nc2n(Cc3cccc(Cl)c3Cl)c3ccccc3n12 [GSK2299009]	860
